Assay results published in PubChem BioAssay.
The source made the active and inactive calls.

Columns and labels:
[1] = optical density shifts of acrAB sulA E. coli – strain DRC41, OD650, 48 h, E. coli filamentation inducer project, primary screen (AID 1152); settings: higher = more signal, called active from +8 up or from −8 down;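 also: E. coli MC1000 strain DRC41 lacking acrAB efflux pump and sulA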
[2] = probe aLefty1 binding on compound microarray – biochemical, small-molecule microarray, 635/667 nm fluorescence, primary screen (AID 1153); settings: higher = more signal;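 also: score merges spot fluorescence with signal-to-noise ratio from the scanned slide images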
[3] = plasmodial surface anion channel blockers, osmotic lysis – cell-based, P. falciparum Indochina, OD700, 1 h, primary screen (AID 1154); settings: P. falciparum Indochina infected RBC osmotic lysis, higher = more signal, called active from +8 up or from −8 down
[4] = plasmodial surface anion channel blockers, osmotic lysis – cell-based, P. falciparum Indochina, OD700, 2 h, primary screen (AID 1155);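 also: lysis reports solute entry through the parasite surface anion channel PSAC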; settings: P. falciparum Indochina infected erythrocytes, higher = more signal, called active from +8 up or from −8 down
[5] = changes in parasitized red cell lysis, either direction – P. falciparum Indochina, OD700, 3 h, PSAC antagonist project, primary screen (AID 1156); settings: P. falciparum-infected erythrocytes, osmotic lysis, higher = more signal, called active from +8 up or from −8 down
[6] = plasmodial surface anion channel blockers, osmotic lysis – cell-based, P. falciparum Indochina, OD700, 18 h, primary screen (AID 1157); settings: P. falciparum Indochina infected erythrocytes, osmotic lysis OD700, 18 h; higher = more signal, called active from +8 up or from −8 down
[7] = S6 kinase pathway phospho-S6 level changes – cell-based, A549, cytoblot, luminescence, serum-stimulated, primary screen (AID 1158); settings: 5 h, higher = more signal;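 also: serum-stimulated A549 lung adenocarcinoma cells; signal is phosphorylated S6 detected by cytoblot immunostaining with HRP secondary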
[8] = target: NADPH oxidase 2 (Homo sapiens) (UniProt P04839); assay: compounds shifting NOX2 Amplex Red fluorescence – cell-based, HEK293-NOX2, PMA-stimulated, NOX inhibitor project, primary screen (AID 1159); settings: 45 min, higher = more signal, called active from +8 up or from −8 down; also: test concentration not given here
Chain of NADPH oxidase 2 (Homo sapiens) (P04839 whole entry, looked up): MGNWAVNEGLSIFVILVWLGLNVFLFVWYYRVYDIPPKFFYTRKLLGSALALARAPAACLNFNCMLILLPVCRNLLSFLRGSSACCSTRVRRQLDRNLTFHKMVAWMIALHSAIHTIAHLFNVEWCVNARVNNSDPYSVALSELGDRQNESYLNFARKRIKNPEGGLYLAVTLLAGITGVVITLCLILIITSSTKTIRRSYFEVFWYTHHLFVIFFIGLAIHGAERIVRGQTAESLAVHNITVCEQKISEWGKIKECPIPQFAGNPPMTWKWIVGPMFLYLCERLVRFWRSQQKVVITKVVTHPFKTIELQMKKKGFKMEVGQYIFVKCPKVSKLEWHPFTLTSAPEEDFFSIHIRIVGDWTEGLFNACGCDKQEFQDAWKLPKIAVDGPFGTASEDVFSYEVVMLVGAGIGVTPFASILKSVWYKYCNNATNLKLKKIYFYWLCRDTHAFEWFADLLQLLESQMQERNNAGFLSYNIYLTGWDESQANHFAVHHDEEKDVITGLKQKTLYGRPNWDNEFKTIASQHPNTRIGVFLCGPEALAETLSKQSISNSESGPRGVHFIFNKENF

[9] = target: NADPH oxidase 4 (Homo sapiens) (UniProt Q9NPH5); assay: compounds shifting NOX4 Amplex Red fluorescence – cell-based, HEK293-NOX4, tetracycline-induced, NOX inhibitor project, primary screen (AID 1160); settings: HEK293-NOX4, Amplex Red H2O2 fluorescence, 45 min; higher = more signal, called active from +8 up or from −8 down
Chain of NADPH oxidase 4 (Homo sapiens) (Q9NPH5 whole entry, looked up): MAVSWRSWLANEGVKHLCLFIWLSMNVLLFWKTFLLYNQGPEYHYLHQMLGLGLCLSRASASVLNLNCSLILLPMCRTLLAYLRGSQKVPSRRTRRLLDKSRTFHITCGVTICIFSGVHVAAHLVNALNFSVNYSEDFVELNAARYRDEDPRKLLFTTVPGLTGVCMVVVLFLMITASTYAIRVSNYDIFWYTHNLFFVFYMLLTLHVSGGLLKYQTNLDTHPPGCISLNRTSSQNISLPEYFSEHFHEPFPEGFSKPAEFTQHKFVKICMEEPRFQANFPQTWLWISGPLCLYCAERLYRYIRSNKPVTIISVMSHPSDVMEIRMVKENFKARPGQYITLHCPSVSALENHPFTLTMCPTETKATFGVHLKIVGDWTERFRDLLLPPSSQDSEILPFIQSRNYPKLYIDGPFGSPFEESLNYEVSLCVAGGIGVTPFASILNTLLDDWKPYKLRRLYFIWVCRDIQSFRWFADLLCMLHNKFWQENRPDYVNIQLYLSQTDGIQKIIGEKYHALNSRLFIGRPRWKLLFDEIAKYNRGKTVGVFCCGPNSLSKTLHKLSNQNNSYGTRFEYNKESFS

[10] = target: NADPH oxidase 5 (Homo sapiens) (UniProt Q96PH1); assay: compounds shifting NOX5 Amplex Red fluorescence – cell-based, HEK293-NOX5, NOX inhibitor project, primary screen (AID 1161); settings: HEK293-NOX5, ionomycin, 45 min, higher = more signal
Chain of NADPH oxidase 5 (Homo sapiens) (Q96PH1 whole entry, looked up): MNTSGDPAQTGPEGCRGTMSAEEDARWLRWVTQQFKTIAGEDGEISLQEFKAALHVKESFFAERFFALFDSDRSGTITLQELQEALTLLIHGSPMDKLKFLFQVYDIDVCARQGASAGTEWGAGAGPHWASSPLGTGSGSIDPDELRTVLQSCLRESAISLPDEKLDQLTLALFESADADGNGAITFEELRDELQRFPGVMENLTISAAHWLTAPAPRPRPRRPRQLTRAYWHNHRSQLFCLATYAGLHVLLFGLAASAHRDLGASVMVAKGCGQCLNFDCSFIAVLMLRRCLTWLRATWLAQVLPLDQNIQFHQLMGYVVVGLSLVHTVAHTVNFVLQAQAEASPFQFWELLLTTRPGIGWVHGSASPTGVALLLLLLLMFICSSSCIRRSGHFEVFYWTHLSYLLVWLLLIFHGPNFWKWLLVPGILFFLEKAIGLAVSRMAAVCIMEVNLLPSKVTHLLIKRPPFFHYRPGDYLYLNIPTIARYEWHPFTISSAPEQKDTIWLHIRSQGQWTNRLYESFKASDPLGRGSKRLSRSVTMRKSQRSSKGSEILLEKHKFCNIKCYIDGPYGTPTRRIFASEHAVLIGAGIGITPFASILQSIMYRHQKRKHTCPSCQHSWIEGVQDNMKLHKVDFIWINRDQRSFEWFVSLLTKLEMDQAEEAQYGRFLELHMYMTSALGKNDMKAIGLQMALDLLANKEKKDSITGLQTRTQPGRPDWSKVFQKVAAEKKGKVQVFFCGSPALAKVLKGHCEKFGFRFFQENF

[11] = compound effects on lung adenocarcinoma cell viability – A549, calcein-AM fluorescence, 48 h, basal, profiling panel (AID 1162); settings: higher = more signal; also: test concentration not given here
[12] = compound effects on differentiated 3T3-L1 adipocyte viability – cell-based, 3T3-L1 adipocytes, calcein-AM fluorescence, 48 h, basal, profiling panel (AID 1163); settings: 3T3-L1 adipocytes viability, higher = more signal; also: test concentration not given here
[13] = compound effects on hepatocellular carcinoma cell viability – HepG2, calcein-AM fluorescence, 48 h, basal, profiling panel (AID 1164); settings: higher = more signal; also: test concentration not given here
[14] = compound effects on multiple myeloma cell viability – MM1S, calcein-AM fluorescence, 48 h, basal, profiling panel (AID 1165); settings: higher = more signal;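 also: viability of MM1S multiple myeloma cells under basal unstimulated conditions; test concentration not given here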
[15] = calcein-AM signal in unstimulated myeloma cells – cell-based, calcein-AM fluorescence, 48 h, PK04 Diversity Set, profiling panel (AID 1166); settings: RPMI8226 myeloma viability, higher = more signal;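 also: cells grown under basal conditions without added stimulus; test concentration not given here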
[16] = JC-1 mitochondrial signal, unstimulated HepG2 cells – cell-based, JC-1 fluorescence, 24 h, 100 nL compound, profiling panel (AID 1167); settings: HepG2 mitochondrial potential, higher = more signal; also: test concentration not given here
[17] = JC-1 mitochondrial signal, unstimulated adipocytes – cell-based, JC-1 fluorescence, 3T3-L1 adipocytes, 24 h, 100 nL compound, profiling panel (AID 1168); settings: JC-1 mitochondrial fluorescence, higher = more signal, called active from +8 up or from −8 down; also: test concentration not given here
[18] = JC-1 mitochondrial signal, unstimulated myeloma cells – cell-based, JC-1 fluorescence, RPMI8226, 24 h, 100 nL compound, profiling panel (AID 1169); settings: JC-1 mitochondrial potential fluorescence, higher = more signal; also: test concentration not given here
[19] = JC-1 mitochondrial signal, unstimulated MM1S myeloma – cell-based, JC-1 fluorescence, 24 h, 100 nL compound, profiling panel (AID 1170); settings: MM1S mitochondrial potential, higher = more signal; also: test concentration not given here
[20] = resazurin metabolic signal in A549 cells – cell-based, resazurin fluorescence, 24 h, PK04 Diversity Set, profiling panel (AID 1171); settings: A549 viability, higher = more signal, called active from +8 up or from −8 down; also: test concentration not given here

Structure (SMILES): C=CCNC(=O)[C@H]1[C@@H]2C(=O)O[C@@H](c3ccccc3)[C@@H](c3ccccc3)N2[C@@H](c2ccc(OCCO)cc2)[C@]12C(=O)N(C(=O)OCCOC)c1ccc(C#Cc3ccc(OC)cc3)cc12
- z-score [1]: 2.2 (inactive)
- composite z-score [2]: 0.323
- z-score [3]: 3.4 (inactive)
- z-score [4]: 1.31 (inactive)
- z-score [5]: -0.0152 (inactive)
- z-score [6]: 0.121 (inactive)
- z-score [7]: 2.44
- z-score [8]: 1.19 (inactive)
- z-score [9]: 0.615 (inactive)
- z-score [10]: -0.0482
- z-score [11]: -0.394
- z-score [12]: 1.44
- z-score [13]: -0.652
- z-score [14]: -0.303
- z-score [15]: -1.2
- z-score [16]: -1.22
- z-score [17]: 3.09 (inactive)
- z-score [18]: -0.904
- z-score [19]: -0.529
- z-score [20]: 0.0724 (inactive)

Structure (SMILES): COc1ccc(C(=O)Nc2cccc(CN3C(=O)[C@@]4(O[C@@H](CC(=O)N(CCO)Cc5ccccc5)[C@H]([Si](C)(C)c5ccc(OC)cc5)[C@H]4C)c4ccccc43)c2)cc1
- z-score [1]: 1.23 (inactive)
- composite z-score [2]: -0.443
- z-score [3]: 12.3 (active)
- z-score [4]: 0.833 (inactive)
- z-score [5]: -0.39 (inactive)
- z-score [6]: -1.31 (inactive)
- z-score [7]: 1.58
- z-score [8]: 0.306 (inactive)
- z-score [9]: 0.56 (inactive)
- z-score [10]: 2.08
- z-score [11]: -0.269
- z-score [12]: 1.36
- z-score [13]: -1.39
- z-score [14]: -0.696
- z-score [15]: -4.07
- z-score [16]: 0.672
- z-score [17]: 2.67 (inactive)
- z-score [18]: -0.865
- z-score [19]: -0.789
- z-score [20]: -2.23 (inactive)

Structure (SMILES): C=CCOC(=O)[C@H]1[C@@H]2C(=O)O[C@@H](c3ccccc3)[C@@H](c3ccccc3)N2[C@@H](c2ccc(OCCOC(=O)[C@H]3C[C@H]4C(=O)N[C@@H](CCCCNC(C)=O)C(=O)N4[C@H]3c3cccc(OCCO)c3)cc2)[C@]12C(=O)Nc1ccc(I)cc12
- z-score [1]: 0.831 (inactive)
- composite z-score [2]: -0.625
- z-score [3]: 1.81 (inactive)
- z-score [4]: -0.285 (inactive)
- z-score [5]: 1.31 (inactive)
- z-score [6]: -1.61 (inactive)
- z-score [7]: 0.112
- z-score [8]: -0.224 (inactive)
- z-score [9]: 0.68 (inactive)
- z-score [10]: -0.174
- z-score [11]: 0.0973
- z-score [12]: 1.5
- z-score [13]: -0.621
- z-score [14]: 0.035
- z-score [15]: -0.665
- z-score [16]: -1.91
- z-score [17]: 0.622 (inactive)
- z-score [18]: -0.676
- z-score [19]: -0.519
- z-score [20]: -0.342 (inactive)

Structure (SMILES): CCN(CC)c1ccc(N2CC=CC34O[C@@H]5/C=C\CCC(C)OC(=O)C5[C@H]3C(=O)N(C(C)CO)[C@@H]4C2=O)cc1 (stereo not given in full)
- z-score [1]: 1.23 (inactive)
- composite z-score [2]: -0.196
- z-score [3]: 0.946 (inactive)
- z-score [4]: -0.227 (inactive)
- z-score [5]: 0.987 (inactive)
- z-score [6]: 0.304 (inactive)
- z-score [7]: -0.276
- z-score [8]: 0.33 (inactive)
- z-score [9]: -0.619 (inactive)
- z-score [10]: 1.69
- z-score [11]: -0.0588
- z-score [12]: -1.03
- z-score [13]: 1.48
- z-score [14]: 0.86
- z-score [15]: 0.388
- z-score [16]: 1.16
- z-score [17]: 0.0645 (inactive)
- z-score [18]: -0.616
- z-score [19]: -0.585
- z-score [20]: -0.0052 (inactive)

Structure (SMILES): O=C1C[C@@](C(=O)NCc2ccccc2)(c2ccc([N+](=O)[O-])cc2)[C@@H](c2ccc(CO)cc2I)N1CC12CC3CC(CC(C3)C1)C2
- z-score [1]: 0.832 (inactive)
- composite z-score [2]: -0.641
- z-score [3]: 8.97 (active)
- z-score [4]: 1.41 (inactive)
- z-score [5]: 2.53 (inactive)
- z-score [6]: 0.301 (inactive)
- z-score [7]: 2.5
- z-score [8]: -1.38 (inactive)
- z-score [9]: -4.29 (inactive)
- z-score [10]: -3.82
- z-score [11]: -1.84
- z-score [12]: 0.684
- z-score [13]: -2.67
- z-score [14]: -2.99
- z-score [15]: -4.33
- z-score [16]: 0.878
- z-score [17]: -0.473 (inactive)
- z-score [18]: -1.03
- z-score [19]: -0.91
- z-score [20]: -1.63 (inactive)

Structure (SMILES): C=C(COC)/C(=C/C[C@@H](OC(C)=O)c1ccc(CO)o1)c1cc(C(=O)OC)ccc1OC
- z-score [1]: 0.265 (inactive)
- composite z-score [2]: 0.051
- z-score [3]: 1.56 (inactive)
- z-score [4]: 0.362 (inactive)
- z-score [5]: 0.389 (inactive)
- z-score [6]: 0.0621 (inactive)
- z-score [7]: 0.187
- z-score [8]: 0.184 (inactive)
- z-score [9]: -0.207 (inactive)
- z-score [10]: 0.13
- z-score [11]: -0.109
- z-score [12]: -0.461
- z-score [13]: 0.322
- z-score [14]: -0.425
- z-score [15]: -0.0799
- z-score [16]: 0.0492
- z-score [17]: 0.208 (inactive)
- z-score [18]: -0.726
- z-score [19]: -0.927
- z-score [20]: 0.072 (inactive)

Structure (SMILES): CCOC(=O)C[C@H]1[C@H](OC(=O)c2ccc(-c3ccccc3)cc2)[C@@H](NC(=O)CC(C)C)c2cc(OCCCO)ccc2N1C(=O)c1ccccc1
- z-score [1]: -0.674 (inactive)
- composite z-score [2]: 0.113
- z-score [3]: 1.18 (inactive)
- z-score [4]: 0.389 (inactive)
- z-score [5]: -0.0732 (inactive)
- z-score [6]: 0.336 (inactive)
- z-score [7]: 0.574
- z-score [8]: 0.403 (inactive)
- z-score [9]: -0.742 (inactive)
- z-score [10]: 1.74
- z-score [11]: -0.426
- z-score [12]: -0.257
- z-score [13]: -0.0915
- z-score [14]: -1.17
- z-score [15]: -0.672
- z-score [16]: 1.32
- z-score [17]: -0.679 (inactive)
- z-score [18]: 0.983
- z-score [19]: 0.33
- z-score [20]: -0.719 (inactive)

Structure (SMILES): CC(C)(C)OC(=O)CC[C@]1(C(=O)N2CCCCC2)COC(c2ccc(OCCCO)cc2)=N1
- z-score [1]: 1.12 (inactive)
- composite z-score [2]: -0.403
- z-score [3]: 22.2 (active)
- z-score [4]: 5.22 (inactive)
- z-score [5]: 1.11 (inactive)
- z-score [6]: 0.663 (inactive)
- z-score [7]: -0.515
- z-score [8]: -2.59 (inactive)
- z-score [9]: 0.0723 (inactive)
- z-score [10]: -2.08
- z-score [11]: -0.34
- z-score [12]: 0.162
- z-score [13]: -0.614
- z-score [14]: -0.0601
- z-score [15]: -0.225
- z-score [16]: -0.696
- z-score [17]: -0.378 (inactive)
- z-score [18]: -0.492
- z-score [19]: -0.978
- z-score [20]: 2.58 (inactive)
